In PubChem BioAssay AID1508600 (Functional Genomics Laboratory (NCATS/FGL), 2020):
Out of some 53,000 sequences screened, about 3,700 (7%) were called active.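 How the source made its calls: active means gene knockdowns whose robust z-score for IL-1 alpha signal is at least 2 or at most -2, so actives lie on both sides; inactive means the rest.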 The entries come from a sample that favours actives as a whole.

Test: Components of the Cytosolic LPS Sensing Pathway: Gene Identification via Genome-wide siRNA Screen;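 further: robust z of the log signal after scaling to non-targeting control siRNA wells of the plate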
Settings: RAW264.7 macrophages, IL-1a HTRF, actives lie on both sides, screened at 100 nM (by protocol), cells primed 5 h with Pam3CSK4 first
In short: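 Knockdown: 100 nM siRNA, 48h, RAW264.7. Stimulation: Pam3CSK4 5 h, then LipidA via TransIT-TKO 24 h. Output: supernatant IL-1a HTRF, negative-control-normalized, log robust z-score; viability by CellTiter-Glo.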

Sequence | z-score
GGUCAGCAUUUGCUAUGAATT against Tmsb15l | -2.02 (active)
CGGUGUUUGAAAUCGUGCATT against Dgcr6 | 0.533 (inactive)
GGUCUGUCUCCAGAUUGCUTT against Olfr56 | -1.73 (inactive)
GGACAAAGGGAUAAUGCUGTT against Aldoc | 0.735 (inactive)
GGUGAACGAUGUCAAUAAGTT against Pdxk | -0.318 (inactive)
GGCCUCUCAAAAUCUUCCUTT against Galnt11 | -1.46 (inactive)
CCUGCUAAGAGAGUACUAUTT against Pglyrp2 | 1.51 (inactive)
GGUAUCUGUGUGACUUCACTT against Pgpep1 | 3.63 (active)
GGUUAUCCAGAGAGAAGGATT against Asxl2 | 0.399 (inactive)
GGGACUGGAACAAUAGAGGTT against BC030500 | 0.626 (inactive)
GGUGCUAAGCAUGAAGCCUTT against Stk16 | -1.01 (inactive)
GGAUAGGAAGAAAAUGAAGTT against Slfn2 | -2.83 (active)
GGAGCAUCAUUAUUCUGCATT against Gm527 | -0.0903 (inactive)
GGAAUGUUACCCUUCAACUTT against Slc25a13 | -0.0366 (inactive)
CCAUCAGGUUUAAGUCGUATT against Vps36 | -0.698 (inactive)
AAGGACGAUCCUGAUUUCATT against Gm5431 | 0.828 (inactive)
GGAAGUAGGACUAGCCAUCTT against Akr1c6 | 3.37 (active)
CCCAAAUACUCCAAUUAUATT against Fzd3 | 0.289 (inactive)
GCCUUGCCCUGACUAUGUUTT against Paqr3 | 0.0997 (inactive)
GGAAGAACACAAGUGUUUUTT against Trem3 | -0.626 (inactive)
GGGCUACAUUCCUUCCAAUTT against Frk | 5.59 (active)
CCAAACAAUGUUGUUUAGGTT against Rilpl1 | -0.965 (inactive)
GCUAGAAAGGACUUCGUGGTT against Pla2g4f | -2.36 (active)

Sequence | z-score
GCAAGUCUGGAUGGAUGAGTT against 1190005I06Rik | -1.54 (inactive)
CCAGUUGUGUGAAUUAUGUTT against Psmd2 | -2 (inactive)
GGUUACCAGAAAAUAACUATT against E130114P18Rik | 0.852 (inactive)
CGAACGGAAAAAUGGAAGUTT against Mrtfb | 0.784 (inactive)
GGGAUCAAUUUUGAAGAAUTT against Jmjd4 | -0.398 (inactive)
GGGAGAGUCAAAAAAAGAUTT against Khdrbs1 | -0.536 (inactive)
GGAGAAACUGGCUUUCUCUTT against Zp3 | 0.918 (inactive)
GGGCUUUGCUGUCUAUGCATT against Dmwd | -0.617 (inactive)
GGUACAGAACAUGUUCUAATT against Klf4 | 1.18 (inactive)
GGAUGAGAACAACUCUGCUTT against Lrtm2 | 0.439 (inactive)
GGCUAAUACAUAAAGUAGUTT against 4930515G01Rik | 0.452 (inactive)
CCUUGGGAAUUACCCAGAGTT against Cage1 | -0.565 (inactive)
GGUGAAAAGAGAUUUGAAUTT against Sp4 | 0.587 (inactive)
ACAAAGAAGCGAUUUCUAUTT against Wtip | 1.32 (inactive)
GGAGGUAGGAAUAUGACUUTT against Klrb1c | 0.0825 (inactive)
GGAAGUUCCGUCGAUUUGATT against Cyp8b1 | -0.604 (inactive)
GGCCUUUGCAUGCAAUAGUTT against Zfp119b | 0.0596 (inactive)
CCUUGUGCCAAAUACUUCATT against Inava | -0.00772 (inactive)
GGUCUACAGCUACCUGAAUTT against Npc2 | 0.105 (inactive)
GGACAUCUUUUCAAACGUGTT against Acap1 | -1.09 (inactive)
GGCAAAAGAAUCGUUCUCATT against Ppat | -0.848 (inactive)
GGCUAAAAAGAGUAGACUATT against Irs1 | 1.14 (inactive)
CGAAGGCUUCCCUUUUAUCTT against Tmem150b | 2.67 (active)

Sequence | z-score
GGAAAGACCACAUUAUUAATT against Orc4 | 0.0347 (inactive)
GGAGAAGAAAGCAAAAACCTT against Ing1 | -2.11 (active)
GGACAUGAAGAUCAAGUCCTT against Rps2 | -0.109 (inactive)
GCUCUUGACACUAGAGAUUTT against Ap1s3 | 0.0373 (inactive)
GGACUUAUUAUGUGAGUGUTT against Ncbp2 | 0.555 (inactive)
GGUGUAAGAGCUUUGGCCUTT against Gm5420 | 2.35 (active)
GGCUCUGAGACACAUCUACTT against Cpt1b | -0.562 (inactive)
UCCGUUGGAGUAUCGAUGUTT against Trp53rka | -1.25 (inactive)
CGAUGACAUCAGGAUUGUUTT against Adgrg7 | -0.124 (inactive)
GGUUGAUGACAACAAGAAATT against Rps12 | -0.368 (inactive)
GGAACUCCACUUUCUUUUUTT against Ripply3 | 2.27 (active)
GGAUGAGGAAAACUUCCAGTT against Mup5 | 2.61 (active)
CGAGAGGUUUGUCCAUAGATT against Tac4 | -0.86 (inactive)
GGAAGUGCUGAAGGUGUACTT against Spire2 | 2.38 (active)
GGAAGUUCGAUGUUCCUAGTT against Cep85 | 0.779 (inactive)
GGCAAAGGCUAUCGCUCACTT against Smpd2 | -1.46 (inactive)
GGCACUUCACAGACUUAGUTT against Selp | -0.682 (inactive)
GGAGUCUCCUUAUAUUAAUTT against Alcam | 0.896 (inactive)
GGACACUUUACAGUGAUUGTT against Skint4 | 1.1 (inactive)
GCAAAACCUAACUAUGUUUTT against Mterf3 | -0.879 (inactive)
GCUGGGAGUAAAAUUGACUTT against Cenpj | -0.65 (inactive)
GCUGGCUGUUUCACUACAGTT against Tdh | 3.19 (active)
CCUCCAGGAUUAUCGUGAUTT against Dnajc6 | -1.22 (inactive)
